Common to all, as to experiment: difference in mean normalized H2B-mRuby nuclear fluorescence intensity relative to DMSO control (normalized intensity difference (DMSO = 0)); higher = stronger increase in transgene reporter fluorescence
Holding throughout (settings): 24 h

In one test the test system is H1299. A digest of the protocol:
(§1)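 Cancer cell lines stably expressing lentivirally transduced H2B-mRuby2 (hygromycin-selected) were drug-treated for 24 h with equalized DMSO. Cells were imaged unstained on a Leica DMI8 (excitation 541–551 nm, emission 565–605 nm) with bright-field autofocus. Nuclei were segmented in CellProfiler after illumination correction, using Sauvola adaptive thresholding. The value is the difference in mean per-nucleus normalized H2B-mRuby intensity from DMSO-treated cells, from about 3 repeats of 4 fields each.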

A further test relates to LN-18. An outline of the steps: as §1
Another test deals with SK-OV-3. A digest of the protocol: as §1

The source of these data is the supplement of paper PMC11026393.

`O=C(NOC[C@H](O)CO)c1ccc(F)c(F)c1Nc1ccc(I)cc1F` (concentration unit: uM): the difference is -0.0791 with H1299 (concentration: 0.05); -0.114 with H1299 (concentration: 0.1); -0.172 with H1299 (concentration: 0.25); -0.174 in the test on H1299 (concentration: 1); -0.199 in the test with H1299 (concentration: 5).

Turning to `Cn1c(=O)n(-c2ccc(C(C)(C)C#N)cc2)c2c3cc(-c4cnc5ccccc5c4)ccc3ncc21` (concentration unit: nM), the difference was 0.158 in the test with H1299 (concentration: 10); 0.191 in the test on H1299 (concentration: 50); 0.157 in the test with H1299 (concentration: 100); 0.0684 with H1299 (concentration: 250); 0.0286 in the test with H1299 (concentration: 500).

Turning to `Nc1ncn([C@@H]2O[C@H](CO)[C@@H](O)[C@H]2O)c(=O)n1` (concentration unit: uM), the difference in the test on H1299 (concentration: 1) was found to be 0.0691; in the test on H1299 (concentration: 2.5) it was 0.0657; in the test on H1299 (concentration: 5) it was 0.123; in the test with H1299 (concentration: 10), 0.125; with H1299 (concentration: 20), 0.109; in the test on LN-18 (concentration: 1), 0.03. Also, the difference in the test with LN-18 (concentration: 2.5) is 0.0353; in the test on LN-18 (concentration: 5), 0.0211; in the test with LN-18 (concentration: 10), 0.0474; in the test with LN-18 (concentration: 20), 0.00195; in the test with SK-OV-3 (concentration: 1), 0.0139; in the test with SK-OV-3 (concentration: 2.5) it was -0.0364. Further, the difference with SK-OV-3 (concentration: 5) was found to be 0.0517; with SK-OV-3 (concentration: 10) it was 0.126; in the test on SK-OV-3 (concentration: 20) it was 0.105.

Take `Cc1[nH]c2ccccc2c1CCNCc1ccc(/C=C/C(=O)NO)cc1` (concentration unit: nM): the difference worked out at 0.22 in the test with LN-18 (concentration: 10); 0.459 in the test with LN-18 (concentration: 50); 0.491 with LN-18 (concentration: 100); 0.528 with LN-18 (concentration: 250); 0.494 with LN-18 (concentration: 500); 0.269 with SK-OV-3 (concentration: 10). Besides, the difference in the test with SK-OV-3 (concentration: 50) was 1.12; in the test with SK-OV-3 (concentration: 100) it was 1.16; in the test on SK-OV-3 (concentration: 250) it was 1.1; in the test with SK-OV-3 (concentration: 500) it was 1.13.

Turning to `CC(=O)c1c(C)c2cnc(Nc3ccc(N4CCNCC4)cn3)nc2n(C2CCCC2)c1=O` (concentration unit: uM), the difference was -0.156 with H1299 (concentration: 0.1); -0.266 with H1299 (concentration: 0.5); -0.19 with H1299 (concentration: 1); -0.0957 with H1299 (concentration: 5); -0.0594 in the test with H1299 (concentration: 10).

On to `Cc1nc(Nc2ncc(C(=O)Nc3c(C)cccc3Cl)s2)cc(N2CCN(CCO)CC2)n1` (concentration unit: nM), for which the difference in the test on H1299 (concentration: 25) was -0.00395; in the test with H1299 (concentration: 100), 0.0114; with H1299 (concentration: 250) it was 0.0693; with H1299 (concentration: 1000), 0.167; in the test with H1299 (concentration: 2500) it was 0.163; with LN-18 (concentration: 25), 0.0292. Also, the difference with LN-18 (concentration: 100) was 0.0217; with LN-18 (concentration: 250), 0.0754; with LN-18 (concentration: 1000), 0.0482; in the test with LN-18 (concentration: 2500), -0.0509; with SK-OV-3 (concentration: 25), 0.111; with SK-OV-3 (concentration: 100) it was 0.606. The difference is 0.528 with SK-OV-3 (concentration: 250), 0.636 with SK-OV-3 (concentration: 1000) and 0.551 with SK-OV-3 (concentration: 2500).

On to `COc1cc2ncnc(Nc3ccc(F)c(Cl)c3)c2cc1OCCCN1CCOCC1` (concentration unit: uM), for which the difference was -0.0187 in the test on H1299 (concentration: 1); 0.0302 in the test with H1299 (concentration: 2.5); -0.00342 in the test with H1299 (concentration: 5); 0.0329 in the test with H1299 (concentration: 10); 0.0679 in the test on H1299 (concentration: 20); 0.099 in the test on LN-18 (concentration: 1). Also, the difference in the test on LN-18 (concentration: 2.5) is 0.00859; with LN-18 (concentration: 5), 0.0147; in the test with LN-18 (concentration: 10) it was 0.0212; with LN-18 (concentration: 20), 0.00315; in the test with SK-OV-3 (concentration: 1) it was 0.00612; in the test with SK-OV-3 (concentration: 2.5), -0.00968. Also, the difference in the test with SK-OV-3 (concentration: 5) worked out at 0.0329; with SK-OV-3 (concentration: 10), 0.0831; in the test with SK-OV-3 (concentration: 20), 0.0836.

With `CC[C@]1(O)C[C@H]2CN(CCc3c([nH]c4ccccc34)[C@@](C(=O)OC)(c3cc4c(cc3OC)N(C=O)[C@H]3[C@@](O)(C(=O)OC)[C@H](OC(C)=O)[C@]5(CC)C=CCN6CC[C@]43[C@@H]65)C2)C1` (concentration unit: nM), the difference in the test on H1299 (concentration: 2.5) is -0.165; in the test on H1299 (concentration: 10) it was -0.0783; in the test on H1299 (concentration: 25), -0.00792; in the test with H1299 (concentration: 100) it was -0.00267; in the test with H1299 (concentration: 250) it was -0.0899.

Turning to `CC(=O)O[C@H]1C(=O)[C@@]2(C)[C@H]([C@H](OC(=O)c3ccccc3)[C@]3(O)C[C@H](OC(=O)[C@H](O)[C@@H](NC(=O)c4ccccc4)c4ccccc4)C(C)=C1C3(C)C)[C@]1(OC(C)=O)CO[C@@H]1C[C@@H]2O` (concentration unit: nM), the difference in the test on H1299 (concentration: 10) was -0.0339; in the test on H1299 (concentration: 25), -0.0112; with H1299 (concentration: 50) it was 0.134; in the test on H1299 (concentration: 100) it was 0.374; in the test on H1299 (concentration: 1000) it was 0.566.

Take `COc1cc([C@@H]2c3cc4c(cc3[C@@H](O[C@@H]3O[C@@H]5CO[C@@H](C)O[C@H]5[C@H](O)[C@H]3O)[C@H]3COC(=O)[C@H]23)OCO4)cc(OC)c1O` (concentration unit: uM): the difference in the test with LN-18 (concentration: 1) stood at 0.0338; in the test on LN-18 (concentration: 2.5), 0.04; in the test on LN-18 (concentration: 5), 0.0489; in the test on LN-18 (concentration: 10) it was 0.0688; with LN-18 (concentration: 20), 0.0487; with SK-OV-3 (concentration: 1), 0.0528. Further, the difference in the test on SK-OV-3 (concentration: 2.5) worked out at 0.00327; in the test with SK-OV-3 (concentration: 5), 0.00917; in the test with SK-OV-3 (concentration: 10), 0.159; in the test on SK-OV-3 (concentration: 20), 0.266.

With `COC(=O)c1ccc([C@H]2c3[nH]c4ccccc4c3C[C@H](C(=O)OC)N2C(=O)CCl)cc1` (concentration unit: nM), the difference with H1299 (concentration: 25) is 0.0419; in the test on H1299 (concentration: 100) it was 0.0844; in the test on H1299 (concentration: 250) it was 0.00407; with H1299 (concentration: 500), 0.231; in the test with H1299 (concentration: 1000), 0.121.

With `C[C@@H]1C[C@H](N)C[C@H](c2ccncc2NC(=O)c2ccc(F)c(-c3c(F)cccc3F)n2)C1`, the difference in the test on H1299 (concentration: 1) was determined as 0.00842; in the test with H1299 (concentration: 2.5) it was 0.0956; in the test with H1299 (concentration: 5), 0.0409; with H1299 (concentration: 10), 0.137; in the test on H1299 (concentration: 25), 0.227.

In the case of `N#CC[C@H](C1CCCC1)n1cc(-c2ncnc3[nH]ccc23)cn1` (concentration unit: uM), the difference is 0.0876 with H1299 (concentration: 1); -0.0462 in the test with H1299 (concentration: 2.5); -0.0185 in the test on H1299 (concentration: 5); -0.0963 with H1299 (concentration: 10); 0.115 with H1299 (concentration: 25).

In the case of `COc1cccc2c1C(=O)c1c(O)c3c(c(O)c1C2=O)C[C@@](O)(C(=O)CO)C[C@@H]3O[C@H]1C[C@H](N)[C@H](O)[C@H](C)O1` (concentration unit: nM), the difference was -0.017 in the test on LN-18 (concentration: 25); -0.0175 in the test on LN-18 (concentration: 100); 0.0434 in the test with LN-18 (concentration: 250); 0.361 in the test with LN-18 (concentration: 1000); 0.899 with LN-18 (concentration: 2500); -0.00185 with SK-OV-3 (concentration: 25). Moreover, the difference in the test on SK-OV-3 (concentration: 100) was found to be 0.13; in the test on SK-OV-3 (concentration: 250), 0.133; with SK-OV-3 (concentration: 1000) it was 0.252; in the test with SK-OV-3 (concentration: 2500) it was 0.93.

On to `CO[C@H]1C[C@@H]2CC[C@@H](C)[C@@](O)(O2)C(=O)C(=O)N2CCCC[C@H]2C(=O)O[C@H]([C@H](C)C[C@@H]2CC[C@@H](O)[C@H](OC)C2)CC(=O)[C@H](C)/C=C(\C)[C@@H](O)[C@@H](OC)C(=O)[C@H](C)C[C@H](C)/C=C/C=C/C=C/1C` (concentration unit: nM), for which the difference was -0.0109 in the test with H1299 (concentration: 2.5); 0.177 in the test on H1299 (concentration: 10); 0.0761 in the test with H1299 (concentration: 25); 0.0674 in the test on H1299 (concentration: 50); 0.0406 in the test with H1299 (concentration: 250).

For `COc1cc2nccc(Oc3ccc(NC(=O)C4(C(=O)Nc5ccc(F)cc5)CC4)cc3)c2cc1OC` (concentration unit: uM), the difference was 0.0394 in the test with H1299 (concentration: 0.5); -0.122 in the test on H1299 (concentration: 1); -0.0701 with H1299 (concentration: 2.5); 0.0398 with H1299 (concentration: 5); 0.0491 in the test with H1299 (concentration: 10).
